From PubChem
Compounds with a hit are over-represented: about 10% of the library has one in this group of screens.
JMJD2A Tudor – JMJD2A Tudor domain (human) inhibition. O75164. AlphaScreen JMJD2A-Tudor / H3K4me3 peptide binding. Potency, µM (top dose mostly 114 µM), inactives show at the top dose activity change, negative = inhibition, most hits filed as inhibitors. 4.4% of 390,000 active. AID 504339; further: potency means the concentration at half of the fitted maximal effect; on the % scale 0 is the no-effect control and ±100 the full control effect; nearly all actives have a fitted effect of over 50% in size
Six1-Eya2 inh – blocks human Six1 binding to Eya2; AlphaScreen GST-Six1/His-Eya2 binding, biochemical; active compounds read low; activity change, % (test concentration not listed); 0.56% of 360,000 active; AID 651725; in the data active means activity change below about -65%; inconclusive means mostly about -30% to -63%; further: on the % scale 0 is the no-effect control and ±100 the full control effect
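Homogeneous AlphaScreen proximity assay pairing GST-Six1 with His-tagged Eya2 (added as 5X mix: 250 nM and 500 nM) in 50 mM Tris pH 8.0, 300 mM NaCl, 1 mM TCEP. Glutathione donor and nickel acceptor beads; 1 h, 37 °C, dark.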
BAZ2B inh – BAZ2B (human) inhibition | AID 504333 | AlphaScreen BAZ2B-H3K14Ac peptide displacement | 4.4% of 360,000 active | Q9UIF8 | Potency, µM (series often up to 114 µM), for inactives: at the top dose activity change, negative = inhibition, usual class: inhibitors; further: potency means the concentration at half of the fitted maximal effect; on the % scale 0 is the no-effect control and ±100 the full control effect; nearly all actives have a fitted effect of over 60% in size
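Protein-peptide AlphaScreen: BAZ2B 50 nM, b-H3K14Ac 50 nM, 1x PBS pH 7.4 + 0.01% Tween-20. Preincubation 30 min RT; cpd 30 min RT (top 110 uM); beads 20 min RT, light-protected.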
G9a block – inhibitors of human histone lysine methyltransferase G9a; 8.8% of 350,000 active; AID 504332; Potency, µM (series often up to 102 µM), for the others: at the highest dose activity, negative = inhibition, most hits filed as inhibitors; Q96KQ7; G9a H3K9 monomethylation, AlphaScreen, 2 h; further: potency means the concentration at half of the fitted maximal effect; on the % scale 0 is the no-effect control and ±100 the full control effect; nearly all actives have a fitted effect of over 75% in size
Target sequence (Q96KQ7 913-1193 limits assumed): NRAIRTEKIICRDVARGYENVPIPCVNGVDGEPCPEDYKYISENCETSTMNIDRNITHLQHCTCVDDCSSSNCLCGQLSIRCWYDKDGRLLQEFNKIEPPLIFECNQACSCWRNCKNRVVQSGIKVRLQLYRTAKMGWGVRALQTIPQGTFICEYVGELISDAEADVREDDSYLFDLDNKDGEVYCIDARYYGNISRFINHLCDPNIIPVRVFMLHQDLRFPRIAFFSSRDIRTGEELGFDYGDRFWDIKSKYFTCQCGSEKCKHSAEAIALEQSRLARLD
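Compounds were preincubated with 20 nM G9a for 15 min, after which biotinylated H3K9 peptide (500 nM) and SAM (20 uM) started a 2 h room-temperature reaction. Monomethylated product was quantified by antibody-based AlphaScreen chemiluminescence.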
CtBP-E1A inh – inhibitors of CtBP/E1A interaction; AlphaScreen GST-E1A/His-CtBP binding, 1536-well; active compounds read low; activity change, % (no concentration beside the values); 0.49% of 340,000 active; in the data active means activity change below about -65%; inconclusive means mostly about -30% to -63%; further: on the % scale 0 is the no-effect control and ±100 the full control effect
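In 5 uL wells, 23 nL compound meets equimolar GST-E1A and His-CtBP (5X stock 125 nM each) for 2 h, 37 °C. Beads (5X, 50 ug/mL) then 1 h, 37 °C, dark.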
HP1b binding inh – HP1-beta chromodomain-methylated histone interaction inhibition. P83916. AlphaScreen HP1-beta / biotin-H3K9me3 peptide binding. Potency, µM (doses to about 114 µM), without a hit: at the highest dose activity change, negative = inhibition, hits mostly inhibitors. 0.56% of 390,000 active; further: potency means the concentration at half of the fitted maximal effect; nearly all actives have a fitted effect of over 70% in size
Target sequence (P83916 whole entry, looked up): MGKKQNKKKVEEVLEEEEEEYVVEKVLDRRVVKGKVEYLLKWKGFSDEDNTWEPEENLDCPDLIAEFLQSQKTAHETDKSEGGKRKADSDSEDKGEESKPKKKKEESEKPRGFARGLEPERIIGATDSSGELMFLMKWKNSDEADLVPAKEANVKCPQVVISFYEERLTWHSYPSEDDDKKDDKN
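AlphaScreen: HP1-beta (50 nM) preformed 30 min with biotin-H3(1-18)K9me3 peptide (50 nM) in PBS pH 7.4, 0.01% Tween-20. Compound added for 30 min at RT, then streptavidin donor/nickel chelate acceptor beads (10 ug/mL) for 30 min.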
An asterisk follows results filed as active; ? = inconclusive; . = no result shown; [ ] = another dose, or the depositor's remark. Unless noted, the call rests on the fitted dose curve; in most records, active means well fitted inhibition curve with a large enough effect; inconclusive means small, poorly fitted or top-dose-only effect; inactive means no such curve, though single readings can be large or run the other way.

SMILES	JMJD2A Tudor	Six1-Eya2 inh	BAZ2B inh	G9a block	CtBP-E1A inh	HP1b binding inh
O=c1c2sccc2[nH]c(=S)n1-c1ccccc1	5.6µM*	-1	-17%	?	-2	25%
COc1ccc(NCc2ccc([N+](=O)[O-])s2)c(OC)c1	40µM*	-9	32µM*	10µM*	-24	18µM*
COc1ccc(CCNC(=O)c2sc3nc4n(c(=O)c3c2C)CCC4)cc1	-5%	-7	7%	-38%	-19	15%
O=C1C=CC(=O)c2c(O)c(CO)c(CO)c(O)c21	2.2µM*	-70*	.	.	-2	3.2µM*
Cc1nc2ccc(Cl)cc2nc(C)/c1=N\O	-13%	1	-1%	28µM*	-14	34%
CCc1ccc(NC(=O)Cc2c(C(=O)O)n(C)c3ccccc23)cc1	-13%	-1	28µM*	?	5	21%
O=C1c2ccccc2C(=O)N1c1cncc2ccccc12	-28%	.	.	.	.	.
CC(=C/c1ccccc1)/C=N/NC(=O)c1ccc2nc[nH]c2c1	-9%	4	-6%	15%[59 µM]	6	20%
Cc1ccc(C(=O)NNC(=O)Cc2nc3nc(C)cc(C)n3n2)cc1	8%	6	1%	.	.	30%
Cc1ccc2nc(NC(=O)C3=NN(c4ccccc4)C(=O)CC3)sc2c1	-18%	-12	3%	-26%	0	24%
Cc1ccc(CNC(=O)C2CCCN(c3nn4cc(-c5ccc(C)cc5)nc4s3)C2)cc1 (centres undefined)	?	.	-12%	-26%[59 µM]	.	14%
Cc1nc(SCC(=O)N2CCN(C(=O)c3cccs3)CC2)c2c(C)c(C)sc2n1	-19%	9	-24%	18µM*	0	39%
Cc1ccc(CNS(=O)(=O)c2cnc(N)nc2)cc1	-4%	.	1%	5%[59 µM]	.	34%[57 µM]
O=C1c2ccccc2NC(c2cccc([N+](=O)[O-])c2)N1CCc1ccccc1 (centres undefined)	?	-15	?	45µM*	-10	-12%
Cc1cc2nc(CS)[nH]c2cc1C	-20%	2	-13%	10µM*	.	12%
Cc1ccc(C2C(C#N)=C(N)Oc3c2sc2ccccc32)o1 (centres undefined)	.	.	?	16µM*	.	.
Cc1ccc(Nc2nc(N)nc(CN3CCN(C(=O)c4ccco4)CC3)n2)cc1Cl	?	-9	-80%	50µM*	-12	-1%
O=C(NC(=S)N1CCCCC1CO)c1cccs1 (centres undefined)	2.8µM*	13	.	.	-9	-32%
O=[N+]([O-])c1cccc(OCCCN2CCC(Cc3ccccc3)CC2)c1	79µM*	-25	.	.	-18	-15%
O=C(/C=C/c1cccc(F)c1)Nc1ccc(S(=O)(=O)Nc2ncccn2)cc1	-17%	-4	-6%	-35%	-7	-1%
Clc1ccc2scc(CN3CCCCC3)c2c1	-13%	11	5%	-4%[59 µM]	0	31%
CCN1CCN(c2ccc(S(=O)(=O)N3CCCCC3)cc2NC(=O)c2ccc(C)o2)CC1	-23%	-19	-7%	40µM*	-6	-6%
O=[N+]([O-])c1cc(-c2nc(-c3ccccc3)no2)ccc1NC1CCCCC1	-25%	.	?	?	.	15%
CN1CCN(C2=C(Cl)C(=O)N(c3ccc(Cl)c(Cl)c3)C2=O)CC1	22µM*	5	?	32µM*	-1	42%
Cc1cc(Nc2ccccc2F)n2ncnc2n1	-13%	5	6%	50µM*	-15	50%
SMILES	JMJD2A Tudor	Six1-Eya2 inh	BAZ2B inh	G9a block	CtBP-E1A inh	HP1b binding inh
Cn1nnc(NC(=S)NC(=O)c2ccc(-c3ccc(Br)cc3)o2)n1	-4%	-72*	-13%	?	-69*	-7%
COc1ccc(NC(=O)c2c(C)oc3ccc(O)c(CN4CCN(Cc5ccccc5)CC4)c23)cc1	-23%	.	-10%	?	.	15%
COC(=O)N1CCCc2cc(S(=O)(=O)N3CCN(c4ccccc4)CC3)ccc21	-22%	.	-26%	-29%[59 µM]	.	10%
COc1ccc(-c2nc(SCC(=O)NC3CCCC3)c(-c3ccccc3)[nH]2)cc1OC	?	.	-35%	?	.	-17%
O=C(N/N=C/c1ccccn1)C1CC1	1.3µM*	0	?	3.5µM*	0	10%
O=C(Cn1c(=O)n(-c2ccccc2)c(=O)c2sc3ccccc3c21)NC1CCCC1	-16%	.	-1%	-34%[59 µM]	.	49%
CCc1cc2c(cc3c(=O)n(CC(=O)NC(C)c4ccccc4)ncn32)s1 (centres undefined)	100µM*	.	-7%	-3%[59 µM]	.	9%
Cc1nn(-c2ccc(Cl)cc2)c2nc(-c3cccnc3)cc(C(F)(F)F)c12	-14%	.	-1%	0%[59 µM]	.	10%
O=C(O)CN1C(=O)/C(=C\c2cc(Br)ccc2OCc2ccc([N+](=O)[O-])cc2)SC1=S	56µM*	-5	45µM*	20µM*	4	-38%
Cc1ccc(OCCOCCN(C)C)c(Cl)c1	40µM*	6	79µM*	8.9µM*	4	?
c1ccn2c(SCc3ccc4c(c3)OCCO4)nnc2c1	-6%	11	?	56µM*	-2	32%
O=C(CSc1nnc(-c2cccs2)o1)Nc1cccc(C(F)(F)F)c1	-15%	.	5%	7%[59 µM]	.	34%
CSc1ccccc1NC(=O)Cn1nc([N+](=O)[O-])cc1C	-22%	2	-2%	28µM*	8	33%
CCCN(CCC)S(=O)(=O)c1cc(Br)cc2c1N(C(=O)CC)CC2	12%[57.1 µM]	21	13%	50µM*	0	60%
CCOC(=O)c1ccc(N2C(=O)CC(NC3CCN(C(=O)c4cccc(Cl)c4)CC3)C2=O)cc1 (centres undefined)	-17%	-3	-1%	16µM*	-6	40%
CC(C)C[C@@H](C(=O)NC1CCN(Cc2ccccc2)CC1)N1C(=O)N2CCc3c([nH]c4ccccc34)[C@@]2(C)C1=O	40µM*	?	?	?	-26	?
O=C(c1ccc(-c2cccc(Cl)c2Cl)o1)N1CCOCC1	-12%	0	-29%	40µM*	-9	11%
CC(=O)Nc1ccc(NC(=O)CSC2=NS(=O)(=O)c3cc(Cl)ccc3N2)cc1	-14%	2	-30%	10µM*	-3	6%
Cc1ccc2oc(-c3cc(NC(=O)CC(C)C)ccc3Cl)nc2c1	-3%	.	8%	-3%[59 µM]	.	24%
c1ccc2c(-c3nn[nH]n3)cccc2c1	-18%	7	-5%	8%[59 µM]	2	22%
Cn1c(-c2cccc([N+](=O)[O-])c2)[n+](C)c2ccccc21	0%	-3	.	6%	15	26%
COC(=O)C1=C(C)N(C(C)C)C(=O)C1(NC(=O)c1ccccc1OC)C(F)(F)F (centres undefined)	4%	.	-16%	2%[59 µM]	.	39%
CC(C)OC(=O)C(C)Nc1n[nH]c(=S)[nH]c1=O (centres undefined)	-1%	6	-21%	45µM*	19	52%
CCOC(=O)C1=C(N)Oc2ccc3ccccc3c2C1c1ccc(O)cc1 (centres undefined)	-35%	-1	?	?	4	0%
